In the library only some 1.6% were active in any assay of this set; here they are far more common.
KCNQ2 pot: KCNQ2 (rat) channel potentiation; O88943; CHO-K1 KCNQ2, FluxOR thallium flux fluorescence; active compounds read high; B-score at 10 µM; 310,000 compounds, 0.54% hits; AID 2239;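 active means fluorescence ratio B-score at least 3 SD of library B-scores, with initial fluorescence B-score within 3 of them, cut at about 5.3 in these data; same plate scores as AID 2156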;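 further: B-score of peak minus minimum over baseline fluorescence ratio after K+ and Tl+ stimulus; positive B-score means potentiation of KCNQ2 with more thallium influx and brighter signal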
KCNQ2 block: inhibitors of rat KCNQ2 potassium channel; O88943; CHO-K1 KCNQ2, FluxOR thallium flux, 20 min; active compounds read low; B-score at 10 µM; 310,000 compounds, 1.1% hits; AID 2156;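 active means fluorescence ratio B-score at most minus 3 library SDs, with starting brightness B-score within 2 library SDs, cut at about -5.5 in these data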
Kir21 conf inh: confirmation of mouse Kir2.1 potassium channel inhibitors; shares compounds with KCNQ2 pot; Kir2.1-expressing cells, FluxOR thallium flux fluorescence; active compounds read low; Tl flux remaining, % of negative control (active compounds read low), % at 10 µM; 2,300 compounds, 41% hits; AID 2032;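 active means Primary-screen hit whose thallium flux fell at least 3 control SD below untreated wells in both duplicates, with normal baseline fluorescence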
HEK293 ctr: counter-screen for Kir2.1 inhibitors: effect in parental HEK293 cells | shares compounds with KCNQ2 pot | 2,300 compounds, 19% hits | FluxOR thallium flux fluorescence; 0% = unstimulated blank wells | FluxOR signal as % of negative control (100 = no effect), % at 10 µM | AID 2105;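 active means dye signal at least 3 control SD above or below untreated wells in both duplicates, raw fluorescence within 3, either direction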;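 further: percent is based on the flux ratio of peak minus minimum fluorescence over baseline F0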
CHO-K1 ctr: alters thallium flux in parental CHO-K1 cells, KCNQ2 counter-screen. activity increase over 3SD of controls, % at 10 µM. AID 2282. FluxOR thallium flux fluorescence; zero = vehicle mean+3SD, 100% = vehicle-minus-blank window. shares compounds with KCNQ2 pot. 1,200 compounds, 43% hits;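 active means signal rise of at least 3 SD above the untreated control mean, in both duplicate wells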;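 further: counter screen of KCNQ2 potentiator hits so any rise reflects channel-independent effects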
KCNQ1 sel pot: tests whether KCNQ2 potentiators also act on human KCNQ1 | shares compounds with KCNQ2 pot | CHO KCNQ1 stable, FluxOR thallium flux fluorescence; beyond 3SD, as % of vehicle-control signal | activation over 3SD threshold, % at 10 µM | 1,200 compounds, 28% hits | AID 2283;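 active means fluorescence ratio rise of at least 3 SD of vehicle wells above their mean, in both replicate wells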
KCNQ2 pot conf: rat KCNQ2 channel potentiator confirmation | shares compounds with KCNQ2 pot | 1,200 compounds, 68% hits | AID 2287 | potentiation, less the hit threshold, % at 10 µM | CHO-KCNQ2 cells, FluxOR thallium flux fluorescence;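 active means fluorescence ratio rising 3 SD or more over the vehicle control mean in both replicates, plus primary screen hit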;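 further: peak minus minimum thallium fluorescence divided by baseline after K/Tl stimulus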
Kir21 spec: tests whether KCNQ2 potentiators also affect mouse Kir2.1. shares compounds with KCNQ2 pot. HEK293 Kir2.1, FluxOR thallium flux fluorescence. activity over 3SD threshold, % at 10 µM. 1,200 compounds, 2% hits;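 active means fluorescence ratio rise of at least 3 SD above the vehicle-control mean, seen in both replicates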
KCNQ2 W236L MoA: potentiates the retigabine-insensitive rat KCNQ2 W236L mutant channel | shares compounds with KCNQ2 pot | CHO KCNQ2-W236L, automated patch clamp current | current increase over 3SD of negative controls (%), active compounds read high, % at 25 µM | 940 compounds, 10% hits;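 active means current increase at least 3 SD of the untreated controls above them in both duplicate recordings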
Numbers stand for hits; 0 = inactive; - = no result shown.

SMILES	KCNQ2 pot	KCNQ2 block	Kir21 conf inh	HEK293 ctr	others
Cc1onc(-c2c(Cl)cccc2Cl)c1C(=O)NN1CCCCCC1	-	0	-	-
NC(=O)CSc1nc2c(c(=O)n1-c1ccccc1)C1(CCCCC1)Cc1ccccc1-2	0	0	-	-
C=CCn1c(SCc2cccc(C#N)c2)nnc1-c1ccccc1O	0	0	52%	0
O=C(CNS(=O)(=O)c1ccc(Cl)cc1)OCC(=O)N1CCCc2ccccc21	-	0	-	-
COc1ccc(CNC(C)C(=O)Nc2ccc3ccccc3c2)cc1OC (centres undefined)	-	0	-	-
CC(=O)C1=C(C)NC(SCC(=O)c2ccc(C)cc2)=C(C#N)C1c1ccco1 (centres undefined)	12	0	0	0	CHO-K1 ctr=0;KCNQ1 sel pot=0;KCNQ2 pot conf=0;Kir21 spec=0
CCOC(=O)c1nnc(-c2ccc(C)cc2)nc1Oc1ccccc1Cl	-	0	-	-
O=C(Oc1ccc(C(=S)N2CCOCC2)cc1)c1ccccc1F	0	0	71%	0
Cc1cc(S(=O)(=O)N2CCN(C(=O)CCC(=O)N3CCOCC3)CC2)ccc1Br	0	0	-	-
Cc1ccc(NC(=O)[C@H](C)NC(=O)C2CCN(C(=O)[C@@H](NC(=O)OC(C)(C)C)C(C)C)CC2)cc1	0	0	-	-
CCCOc1ccc(NC(=O)CCC(=O)NC(C)c2ccccc2)cc1 (centres undefined)	0	0	-	-
Cc1cc(NC(=O)NC(C(F)(F)F)C(F)(F)F)no1	0	0	-	-
CC1=CCC[C@@H]2[C@@](C)(CC/C(C)=C/C(=O)O)[C@H](C)CC[C@@]12C	14.8	0	0	135.5%	CHO-K1 ctr=68.4;KCNQ1 sel pot=35.0;KCNQ2 pot conf=7.9;Kir21 spec=0;KCNQ2 W236L MoA=0
Cc1ccc(N2CC(NC(=O)C(=O)c3c[nH]c4ccccc34)CC2=O)cc1C (centres undefined)	0	0	-	-
O=S(=O)(c1ccccc1)N(Cc1ccccc1)c1ccccn1	-	0	0	0
COc1cc(/C=N/NC(=O)c2c(-c3ccccc3)noc2C)ccc1O	-	0	-	-
CCN1C(=O)CSc2ccc(C(=O)NCc3ccc(OC)cc3)cc21	0	0	58%	0
CN(C)C(=O)c1ccccc1Sc1cc(Cl)ccc1Cl	-	0	47%	0
O=C(c1ccc(F)cc1)N(NC(=O)C(O)(c1ccccc1)c1ccccc1)c1ccccc1	-	0	-	-
CC(NC(=O)NC1CCCCC1)c1ccc2c(c1)OCO2 (centres undefined)	21	0	0	0	CHO-K1 ctr=12;KCNQ1 sel pot=0;KCNQ2 pot conf=62;Kir21 spec=0;KCNQ2 W236L MoA=0
CCC1Oc2ccccc2N(CC(=O)NC2CCCCC2)C1=O (centres undefined)	-	0	-	-
COC(=O)c1cccc(NC(=S)Nc2ccc(Cl)c(Cl)c2)c1	5.41	0	0	0	CHO-K1 ctr=0;KCNQ1 sel pot=1.4;KCNQ2 pot conf=0;Kir21 spec=0;KCNQ2 W236L MoA=0
CC1Sc2ccc(S(=O)(=O)CCC(=O)N3CCN(c4ccccc4F)CC3)cc2NC1=O (centres undefined)	0	0	-	-
CN1CCN(c2ccccc2NC(=O)COc2ccc(Cl)cc2)CC1	-	0	-	-
COc1ccc(CNS(=O)(=O)c2c(C)[nH]c(C)c2C(=O)N2CCCC2)cc1	-	0	-	-
N#C/C(=C\c1ccc(Cl)cc1)c1n[nH]c(Cn2cncn2)n1	-	0	-	-
COc1ccc(S(=O)(=O)n2cccc2)cc1OC	-	0	-	-
Cc1nnc2c(SC(C)C)nc3ccccc3n12	0	0	-	-
O=C1C(Cl)=C(Nc2ccccc2)C(=O)c2ccccc21	-	0	-	-
CCCCOc1ccc(CSC(=N)N)cc1Cl	-	0	27.5%	0

Compound activity from PubChem BioAssay.
